The values that follow come from the supplement of paper PMC4840960.

Test [1] deals with E18 rat cortical neuron-glia co-culture. Nature of the test: fiber score / MBP score (myelination specific beyond OL differentiation) (ratio); higher = more myelination-specific MBP alignment. The note with it: treatment time: 8 days (DIV5-DIV13). The method, boiled down: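 Reported values are fiber score (continuous MBP fiber length per Olig2+ nucleus) divided by MBP score (thresholded MBP area × intensity per Olig2+ nucleus). They come from primary E18 rat cortical co-cultures treated with library compounds at 1 or 5 µM in myelination medium from DIV5 to DIV13, then fixed in 4 % paraformaldehyde, immunostained for MBP and Olig2 with DAPI, and analysed over four 10X fields per well in duplicate wells.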

Test [2] shares this test system. Put plainly: myelination (MBP fiber length per Olig2+ nucleus), % of 1 µM DAPT response (DMSO = 0) (% of DAPT); higher = more myelination, active = 50 or more. Particulars: treatment time: 8 days (DIV5-DIV13). The method, boiled down: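 Rat cortical co-cultures from E18 tissue were dissociated with papain and plated at 20,000 cells/well on 96-well plates coated with poly-d-lysine/laminin. From DIV5 to DIV13, library compounds were added at 1 or 5 µM in myelination medium. After fixation in 4 % paraformaldehyde, cultures were immunostained for MBP and Olig2 and counterstained with DAPI, and four 10X fields were analysed in each of duplicate wells. The myelination value is the length of continuous straight MBP fibers per Olig2+ nucleus, normalised so that 0.1 % DMSO is 0 and a 1 µM positive control is 100.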

Turning to `CC(C)(C)NCC(O)COc1cccc2c1CC(O)C(O)C2` (configuration not stated) [Nadolol], the “fiber score / MBP score” value in test [1] (1 µM) stood at 0.767; in test [1] (5 µM), 0.949. The myelination is -13.9 (inactive) in test [2] (1 µM) and -7.81 (inactive) in test [2] (5 µM).

In the case of `O=C1NC(=O)C(c2ccccc2)(c2ccccc2)N1` [Phenytoin], the “fiber score / MBP score” value in test [1] (1 µM) worked out at 0.39; in test [1] (5 µM) it was 0.762. The myelination in test [2] (1 µM) was -17.5 (inactive); in test [2] (5 µM) it was -20.9 (inactive).

For the molecule `COc1ccccc1OCC(O)COC(N)=O` (configuration not stated) [Methocarbamol], the “fiber score / MBP score” value amounted to 0.67 in test [1] (1 µM) and 0.985 in test [1] (5 µM). Moreover, the myelination in test [2] (1 µM) is -9.38 (inactive); in test [2] (5 µM) it was -3.49 (inactive).

Take `O=C(O)COCCN1CCN(C(c2ccccc2)c2ccc(Cl)cc2)CC1` (configuration not stated) [Virlix]: the “fiber score / MBP score” value in test [1] (1 µM) amounted to 0.867; in test [1] (5 µM), 0.681. Also, the myelination in test [2] (1 µM) is -2.52 (inactive); in test [2] (5 µM) it was -8.81 (inactive).

`OCCOCCN1CCN(C2=Nc3ccccc3Sc3ccccc32)CC1` [Quetiapine hemifumarate]: the results for the “fiber score / MBP score” value in test [1] (1 µM) and in test [1] (5 µM) were 0.545 and 0.327, respectively. The myelination in test [2] (1 µM) was -10 (inactive); in test [2] (5 µM), -19.9 (inactive).

As for `CC(=O)OCC(=O)NCCCOc1cccc(CN2CCCCC2)c1` [Roxatidine acetate], the “fiber score / MBP score” value in test [1] (1 µM) stood at 0.727; in test [1] (5 µM), 0.706. For the same molecule, the myelination in test [2] (1 µM) was -10.7 (inactive); in test [2] (5 µM), -14.2 (inactive).

`CCCC(=O)O[C@]1(C(=O)COC(=O)CC)CC[C@H]2[C@@H]3CCC4=CC(=O)CC[C@]4(C)[C@H]3[C@@H](O)C[C@@]21C` [Hydrocortisone buteprate]: the entries for the “fiber score / MBP score” value in test [1] (1 µM) and in test [1] (5 µM) were 1.04 and 1.22, respectively. In addition, the myelination is 5.43 (inactive) in test [2] (1 µM) and 12.1 (inactive) in test [2] (5 µM).

On to `C[C@H](CS)C(=O)N1CCC[C@H]1C(=O)O` [Captopril], for which the “fiber score / MBP score” value in test [1] (1 µM) was determined as 0.773; in test [1] (5 µM), 0.704. Further, the myelination is -9.04 (inactive) in test [2] (1 µM) and -9.32 (inactive) in test [2] (5 µM).
